Source: PubChem BioAssay
This is a sample that favours compounds with a hit; in the whole collection about 1.3% have one here.
TRPML1 agonist: agonists of human TRPML1 channel | TRPML1-expressing cells, Ca2+ dye fluorescence, FDSS | actives 0.12% (n = 410,000) | Q9GZU1 | activation, % (concentration not given with the values) | AID 624414; further: 0% is about no effect
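Tetracycline-induced TRPML1-DL cells are seeded and incubated overnight before loading with a no-wash Ca2+ dye and quencher. Agonist activity is taken from the 110 s fluorescence read following compound pin-transfer on an FDSS, before EC80 54-4 challenge.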
PKM2 act: activators of human pyruvate kinase M2; AID 1631; Potency, µM (top dose mostly 57.5 µM), without a hit: top-dose activation, usual class: activators; actives 0.34% (n = 260,000); P14618; purified PKM2, Kinase-Glo ATP luminescence, activation; response scale: 0% is enzyme alone, no compound; active means well fitted activation curve with a large enough effect; inconclusive means small, poorly fitted or top-dose-only effect; inactive means no such curve, though single readings can be large or run the other way; further: potency means the concentration at half of the fitted maximal effect; on the % scale 0 is the no-effect control and ±100 the full control effect; nearly all actives have a fitted effect of over 55% in size
Target sequence (P14618 whole entry, looked up): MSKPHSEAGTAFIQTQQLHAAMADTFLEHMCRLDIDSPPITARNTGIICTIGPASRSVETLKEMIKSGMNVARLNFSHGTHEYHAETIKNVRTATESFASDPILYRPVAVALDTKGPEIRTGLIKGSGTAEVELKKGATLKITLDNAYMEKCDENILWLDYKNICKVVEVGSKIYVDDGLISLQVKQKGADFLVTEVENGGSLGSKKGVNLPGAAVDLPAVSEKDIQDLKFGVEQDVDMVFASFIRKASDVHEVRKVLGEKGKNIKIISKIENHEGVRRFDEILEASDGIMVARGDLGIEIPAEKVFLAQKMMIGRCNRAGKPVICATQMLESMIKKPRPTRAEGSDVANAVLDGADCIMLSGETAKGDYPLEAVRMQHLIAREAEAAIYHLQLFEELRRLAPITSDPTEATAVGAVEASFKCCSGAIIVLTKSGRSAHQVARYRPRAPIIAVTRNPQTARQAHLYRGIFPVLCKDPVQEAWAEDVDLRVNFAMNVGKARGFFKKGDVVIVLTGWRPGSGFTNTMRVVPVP
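ATP formation by purified human PK-M2, quantified via coupled luciferase luminescence after 1 h at room temperature with 0.1 mM ADP and 0.5 mM PEP final.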
IL-2 act: activators of IL-2; actives 0.065% (n = 360,000); IL-2 activation reporter assay, cell-based qHTS; stimulated with anti-CD3/CD4/CD28 beads; in transgenic mouse T cells; activation, % (series mostly up to about 46 µM); further: 0% is about no effect
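Unstimulated transgenic mouse T cells, 750 per well, received compound and, after 60 minutes, anti-CD3/anti-CD4 bead plus anti-CD28 stimulation. EGFP and DsRed were quantified after 18 hours.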
TRPML1 inh: inhibitors of human TRPML1 channel | Q9GZU1 | TRPML1-inducible cells, Ca2+ dye fluorescence, FDSS; active compounds read low; inhibition of EC80 agonist-evoked calcium signal | activity change, negative = inhibition, % (test concentration not listed) | actives 0.02% (n = 390,000) | AID 624415; in the data active means activity change below about -50%; inconclusive means between about -30% and that limit;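 further: stimulus is agonist 54-4 at its EC80 concentration; on the % scale 0 is the no-effect control and ±100 the full control effect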
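Tet-induced TRPML1-DL cells loaded with Ca8 no-wash calcium dye were read kinetically on FDSS. Compound addition was followed by EC80 agonist 54-4 (4 uM final); inhibition was read over 110 s.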
BRCA1 expr act: increases BRCA1 expression | MCF7-BRCA1-FFLuc reporter, luminescence, 48 h; response scale: scaled: vehicle 0%, 10 µM genistein 100% | Potency, µM (doses to about 46.1 µM), inactives show at the top dose activation, actives largely listed as activators | actives 1.1% (n = 380,000); active means well fitted activation curve with a large enough effect; inconclusive means small, poorly fitted or top-dose-only effect; inactive means no such curve, though single readings can be large or run the other way; further: potency means the concentration at half of the fitted maximal effect; nearly all actives have a fitted effect of over 80% in size
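Quantitative HTS in MCF7 cells stably reporting BRCA1 expression via firefly luciferase. Compound treatment lasts 48 h at 37 °C in phenol-red free MEM. Activation is expressed relative to genistein at 10 microM and DMSO.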
TSG101-PTAP inh: blocks PTAP/TSG101 interaction to inhibit HIV-1 budding | Q99816 | Fluorescence polarization, FITC-PTAP peptide / Tsg101 binding | Potency, µM (top dose mostly 115 µM), for inactives: top-dose activity change, negative = inhibition, most hits filed as inhibitors | 340,000 tested, under 10 active | AID 493005; active means well fitted inhibition curve with a large enough effect in the main read-out, with a control signal flat, not every such curve was filed as active; inconclusive means small, poorly fitted or top-dose-only effect, or effect the other way, or a change in a side signal; inactive means no such curve, though single readings can be large or run the other way; further: potency means the concentration at half of the fitted maximal effect; % of control where 0% means no effect
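Compounds were pin-transferred onto Tsg101 binding domain (10 uM final) in HEPES pH 7.5 buffer, then FITC-PTAP peptide was added at 50 nM final. After 20 min at RT, polarization reported peptide displacement across a qHTS concentration series.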
Starred values were filed as active, the others as inactive; ? = inconclusive; · = no result shown; [ ] = remark or other dose. Unless noted, no stated cut-off is given here; in the data, active means activation above about 50%; inconclusive means mostly about 30% to 49%; inactive means weaker than that.

SMILES	TRPML1 agonist	PKM2 act	IL-2 act	TRPML1 inh	BRCA1 expr act	TSG101-PTAP inh
Cn1cc(Cl)c(C(=O)N/N=C/c2ccc3c4c(cccc24)CC3)n1	1.0	·	-3.0	6.6	1.26µM*	-0.4%
CN(C(=O)C=Cc1ccccc1)c1ccccc1	0.9	·	0.7	-4.8	71.6%	-2.6%
O=S(=O)(NCC(c1cccs1)S(=O)(=O)c1ccccc1)c1ccccc1 (stereo not given)	2.3	·	·	-16.1	·	·
COc1ccc(/C(N)=N/OC(=O)C2CCCCC2)cc1OC	-0.2	-11.0%	-0.7	-17.9	2.82µM*	-9.6%
COc1ccc(CCNc2ncccc2C#N)cc1OC	1.8	2.1%	0.8	-19.1	3.98µM*	-7.7%
O=C(CCc1ccccc1)N1CCN(S(=O)(=O)c2cccs2)CC1	-0.1	3.55µM*	-3.0	-1.7	-10.3%	-2.8%
COc1c(C)cccc1C(=O)Nc1ccc(N2CCN(S(C)(=O)=O)CC2)cc1	-0.6	0.0%	2.1	-5.1	3.55µM*	4.5%
CCOC(=O)N/N=C/c1ccccc1F	0.1	-3.4%	-0.4	11.1	10µM*	-0.7%
Clc1ccc(OCCCCCN2CCCC2)c(Br)c1	1.5	-10.4%	-5.1	16.8	-57.4%	-0.5%
CC(C)Sc1nnc(-c2c[nH]c3ccccc23)n1C	0.0	-3.6%	-2.3	17.5	7.08µM*	-1.0%
Cc1cc(C)cc(N=Cc2[nH]c3ccc(Br)c(Cl)c3c2O)c1	9.5	-4.9%	54.5*	-7.1	-49.3%	12.7%
O=C(NCC(c1ccc2c(c1)OCO2)N1CCN(c2ccccc2)CC1)c1ccc(F)c(F)c1 (stereo not given)	0.4	·	·	22.4	·	·
COc1ccc(C(CNC(=O)c2oc3ccc(OC)cc3c2C)N2CCCC2)cc1 (stereo not given)	0.5	·	-7.3	9.3	-44.2%	-0.9%
CC(C)(C)c1nnc(NS(=O)(=O)c2ccc(F)cc2)s1	-0.5	·	-3.5	1.6	-5.7%	-4.3%
O=[N+]([O-])c1cc(Cl)ccc1-c1nc(-c2ccccc2)no1	1.2	1.3%	-0.3	6.5	2.82µM*	-1.5%
Cc1cccc(NC(=S)NC(=O)c2ccco2)c1C	0.4	-2.9%	0.0	4.6	92.3%	2.7%
Cc1ccc(C(=O)N/N=C\c2ccccc2[N+](=O)[O-])cn1	4.3	-12.2%	-1.0	0.7	4.47µM*	-10.8%
COc1ccc(/C=N/N=C2/NC(=O)C(CC(=O)O)S2)cc1OCc1ccc(Cl)cc1 (stereo not given)	0.2	-17.9%	0.6	-2.1	1.2%	-1.9%
COc1ccccc1/C=C1\C=Cc2ccccc21	-0.1	·	·	·	5.9%	·
CC(C)(C)c1ccc(-c2nc(C#N)c(NCc3ccncc3)o2)cc1	1.3	13.6%	-1.0	-16.1	11.2µM*	-0.7%
CCNC(=O)c1sc2cc(C)ccc2c1Cl	2.6	1.1%	-1.7	27.9	7.08µM*	-2.8%
Cc1ccc(NC2=Nc3ccccc3CC2)cc1	-0.8	-9.0%	3.9	6.1	0.8%	-3.1%
O=S(=O)(c1ccc(F)cc1)N1CCC(n2cnc3ccccc32)CC1	-1.2	·	5.0	-8.3	10.8%	0.1%
CCc1cccc(NC(=O)c2ccc(CNS(=O)(=O)c3ccc4c(c3)C(C)(C)C(=O)N4C)cc2)c1	-0.3	·	·	2.0	·	·
COc1ccc(C(=O)COC(=O)c2cc(=O)[nH]c3ccccc23)c(OC)c1	1.1	·	-1.3	-11.8	12.6µM*	-2.1%
SMILES	TRPML1 agonist	PKM2 act	IL-2 act	TRPML1 inh	BRCA1 expr act	TSG101-PTAP inh
COc1cccc(CNC(=O)c2sc3nc(C)cc(C)c3c2-n2cccc2)c1OC	3.5	·	·	-5.8	·	·
CNC(=O)c1ccc2nc(-c3ccco3)c(-c3ccco3)nc2c1	0.0	·	·	·	-7.6%	·
CC1Cc2cc(-c3csc(N)n3)ccc2O1 (stereo not given)	-0.8	-0.4%	-0.5	-14.5	3.16µM*	-5.2%
Nc1ccc(C(Cc2ccnc3ccccc23)Cc2ccnc3ccccc23)cc1	-1.0	·	·	·	-33.3%	·
CC(C)=CC(=O)Nc1ccc(Cl)cc1	0.1	-0.5%	-0.1	-8.5	3.16µM*	-3.5%
O=C(c1ccc2c3n(nc2c1)-c1ccc(Cl)cc1CO3)N1CCOCC1	-0.7	-23.7%	2.6	6.4	6.31µM*	-3.2%
O=C(OC(C(=O)N1CCOCC1)c1ccccc1)c1c2c(nc3ccccc13)CCCC2 (stereo not given)	-0.7	·	·	·	-7.1%	·
CN(CCCN1CCOCC1)C(=O)c1cc(COc2ccc(F)cc2F)on1	-0.2	·	-2.8	-4.3	0.0%	-0.3%
Cc1cc(NC(=O)CSc2ccc(-c3ccc(F)cc3)nn2)no1	2.8	7.08µM*	0.4	25.7	16.4%	-1.4%
O=c1oc2cc(O)ccc2cc1-c1nc2ccccc2o1	98.6*	·	3.0	·	84.9%	·
COc1ccc2oc(C(=O)N(C)CCOc3ccccc3)c(C)c2c1	0.5	-19.1%	-0.9	12.9	11.2µM*	0.1%
Nc1c(C(=O)N2CCCC2)sc2nc(-c3ccccc3)ccc12	0.9	-0.5%	1.3	45.1	5.62µM*	0.2%
CCC(O)(CC)C(=O)N(Nc1ccc(C)cc1)c1ccc(C)cc1	0.9	·	-0.3	-4.6	-3.2%	3.0%
Cc1ccc(Nc2ncc(C(=O)N3CCN(c4ccc(F)cc4)CC3)c3ccccc23)cc1Cl	-0.5	·	·	-21.0	-30.8%	·
O=[N+]([O-])c1ccc(C(O)CSC(=S)N2CCCCC2)cc1 (stereo not given)	0.1	·	-0.2	-11.0	3.98µM*	-4.5%
Cc1ccc(NC(=O)Nc2ccc3c(c2)OCO3)nc1	0.2	-1.8%	2.3	-17.2	?	-8.5%
CCOC(=O)c1ccccc1NC(=O)CSc1ncc2c(n1)-c1ccccc1N(CC)S2(=O)=O	1.0	·	·	26.5	·	·
CCOc1c(O)ccc(/C=C2\SC(=S)NC2=O)c1[N+](=O)[O-]	-0.2	-65.2%	-0.4	8.2	11.2µM*	2.5%
Cc1ccc(/C=N/N2CCN(c3ccccc3)CC2)cc1	0.2	-11.3%	-3.1	6.9	12.6µM*	0.4%
CCc1ccc(-n2c(=O)c3ccccc3n3c(=S)[nH]nc23)cc1	1.5	·	1.3	16.5	-0.9%	-0.2%
Cc1cccc(C(=O)N=c2sccn2C)c1[N+](=O)[O-]	0.5	-2.6%	5.1	-10.7	5.01µM*	-1.5%
Cn1c(=O)c2cc(S(=O)(=O)NCCC(=O)Nc3ccccc3F)ccc2n(C)c1=O	-0.2	0.9%	-0.4	3.2	-25.5%	-2.6%
c1ccc(-c2ccccc2-c2nc(-c3ccncc3)no2)cc1	1.1	4.5%	0.9	38.7	10.2%	-0.6%
CSc1ccccc1OCc1cc(C(=O)N(C)Cc2nonc2C)no1	-0.6	-2.1%	0.6	0.4	11.2µM*	1.9%
Fc1ccc(CNc2ncnc3nc[nH]c23)cc1	-0.4	·	·	·	0.0%	·
COc1ccc(OCc2cc(C(=O)N(C)Cc3nnc(C)o3)no2)c(Cl)c1	0.4	-2.1%	1.5	6.2	7.08µM*	-4.7%
CC1(C)CC(=O)C=C(c2ccc(-c3ccccc3)cc2)C1	1.2	·	0.0	-0.2	10µM*	-5.1%
Cc1ccc(C(=O)NCC(=O)NC23CC4CC(CC(C4)C2)C3)cc1	0.0	-3.9%	-0.4	1.0	6.31µM*	-11.2%
